Screens deposited in PubChem by National Center for Advancing Translational Sciences (NCATS).
Shown are actives, neighbours in structure and some others; about 13% of the full set was active somewhere.
FMDV antiviral = antivirals against foot and mouth disease virus; FMDV antiviral cell-based qHTS; Potency, µM (titrated, usually from 57.9 µM), for the others: top-dose activity change, negative = inhibition, actives largely listed as inhibitors; 1.2% of 410,000 active; calls by dose curve; tested in HEK293T cells; note: read-out not given here; potency is the fitted concentration of half-maximal effect; % is set by controls: 0 for no effect and ±100 for the full control effect; nearly all actives have a fitted effect of over 45% in size
Marburg entry inh = Marburg virus entry inhibition | Potency, µM (top dose mostly 37.8 µM), inactives show top-dose activity change, negative = inhibition, actives largely listed as inhibitors | Marburg virus pseudotyped entry inhibition, cell reporter | AID 540276 | 1.8% of 300,000 active; calls by dose curve; tested in HEK293 cells; note: potency is the fitted concentration of half-maximal effect; % is set by controls: 0 for no effect and ±100 for the full control effect
HCV inh = HCV inhibition | Huh7.5.1 HCVcc-Cre infection, luciferase reporter, 44 h | Potency, µM (top dose mostly 41.8 µM), for inactives: at the highest dose activity change, negative = inhibition, hits mostly inhibitors | 3.4% of 340,000 active | AID 651820; active = well fitted inhibition curve with a large enough effect; inconclusive = small, poorly fitted or top-dose-only effect, or another doubt; inactive = no such curve, though single readings can be large or run the other way; note: potency is the fitted concentration of half-maximal effect; % is set by controls: 0 for no effect and ±100 for the full control effect
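Whole-lifecycle infectious HCVcc-Cre system; cells 1,000/well, compound then virus (~0.5 moi) added 4 h after plating, 44 h culture. Luciferase read 15 sec following 15 min substrate incubation, room temp.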
Shiga inhibitor = Shiga toxin inhibition; 9.2% of 290,000 active; inhibition, % at 38.7 µM; Vero cells, Shiga toxin protein synthesis inhibition reporter; in the data active = inhibition mostly above about 28%, no sharp cut-off; inactive = mostly below about 43%; note: 0% is about no effect
Lassa entry inh = inhibitors of Lassa virus binding or cell entry | Lassa virus pseudotype entry inhibition, cell reporter | Potency, µM (titrated, usually from 37.9 µM), without a hit: at the top dose activity change, negative = inhibition, actives largely listed as inhibitors | 1.2% of 300,000 active | AID 540256; calls by dose curve; tested in HEK293 cells; note: potency is the fitted concentration of half-maximal effect; % is set by controls: 0 for no effect and ±100 for the full control effect; nearly all actives have a fitted effect of over 50% in size
Cycloheximide cs = affects cycloheximide protein synthesis inhibition readout, counter-screen. 12% of 300,000 active. cell reporter, cycloheximide protein synthesis inhibition counterscreen. max response, %. AID 2314; in the data active = max response mostly above about 13%, no sharp cut-off; inactive = mostly below about 14%; note: read at 38.3 µM for the half of the compounds with a filed dose; 0% is about no effect
Starred values were filed as active, the others as inactive; ? = inconclusive; · = no result given; + = active, no number; [ ] = dose if it differs, or a comment.

SMILES	FMDV antiviral	Marburg entry inh	HCV inh	Shiga inhibitor	Lassa entry inh	Cycloheximide cs
CCCCOP(=O)(c1ccc(N(C)C)cc1)C(O)c1cccnc1 (stereo not given)	-15%	5%	-2%	-22	13%	1
Cc1ccc(SCC(=O)NCc2ccc(F)cc2)cc1	11%	-2%[46.1 µM]	8%	-13	?	-4
CCc1ccc(N2C(=O)NC(=O)/C(=C/c3cccn3CCOc3ccc(C(C)CC)cc3)C2=O)cc1 (stereo not given)	?	1%	-8%	121*	·	77*
Nc1nonc1C(=O)N/N=C/c1cccc([N+](=O)[O-])c1	72%	6%	3%	+	?	27*
Cc1ccc(NC(=O)c2c(C)noc2-c2snnc2C)cc1	-7%	?	-22%	-8	?	-3
Cc1cccc(-c2nc3scc(CCNS(=O)(=O)c4ccc(F)c(C(F)(F)F)c4)n3n2)c1	53%	·	·	·	-16%[46.1 µM]	·
CCOCCn1ccc2c(OCC(=O)Nc3ccc(OC)c(OC)c3)cccc2c1=O	25µM*	?	?	·	-9%	·
Clc1ccc(Cn2ncc3c(N4CCCCC4)ncnc32)c(Cl)c1	28µM*	2%	5%	-13	3%	6
Cc1ccc(-c2nnc(N(C)C(=O)c3cccnc3)s2)cc1	4%	-8%	20%	77	-6%	34*
Cc1ccc(S(=O)(=O)Nc2ccc3c(c2)C(=O)N([C@@H](C)CO)C[C@@H](C)[C@@H](CN(C)C(=O)NC2CCCCC2)OCCCC[C@H](C)O3)cc1	1%	·	·	·	·	·
O=C(Nc1nc(=O)c2ccccc2s1)c1ccccc1	0%	?	12%	95*	-25%	46*
Cc1noc(C)c1COc1ccccc1C(=O)NNC(=O)c1ccccc1	17%	0%	-8%	·	-5%	·
O=C(Nc1ccccc1)OCc1ccccn1	66%	24%	5%	57*	14%	26*
COc1ccc(Br)cc1/C=N/NS(=O)(=O)c1ccccc1	9%	·	·	·	·	·
Cc1nc(NC(=O)CC(C)C)sc1-c1csc(Nc2ccc(Cl)cc2)n1	-21%	·	7.1µM*	-15	·	2
Cc1nc(NC(=S)NC(=O)c2ccccc2)sc1C(=O)N(C)C	47%	23%	1%	34	?	22*
COc1ccc(Nc2nc3nonc3nc2N2CCCCC2)cc1	-18%	?	?	-8	?	-2
O=C1N=C(N2CCOCC2)S/C1=C\c1ccc(-c2ccccc2Cl)o1	9%	?	-11%	-12	-1%	0
Cc1ccc(C(=O)OCC(=O)c2ccc(Cl)s2)s1	24%	12%	?	83*	18%	53*
COc1cc(NC(=O)Cn2c(C)cc3ccccc3c2=O)cc(OC)c1OC	-17%	-28%[46.1 µM]	11%	-8	?	-1
COc1ccc2nc(N/C(N)=N/C(=S)Nc3ccccc3)nc(C)c2c1	-20%	?	11µM*	69*	-2%	24*
O=C(COc1ccc(Cl)cc1Cl)NCCN1CCCCC1	-8%	·	·	·	·	·
Cc1ccccc1N/C(SCc1ccc(Cl)cc1)=C(/C#N)C(=O)NCc1ccco1	-21%	?	-26%	112*	?	41*
COc1cc(NC(=O)c2ccc(-c3cnn(C)c3)c3ccoc23)cc(OC)c1OC	4%	·	·	·	·	·
COc1cc(OC)c(C2C=C(c3ccc(C)cc3)Nc3c(C(=O)Nc4ccccc4)cnn32)cc1OC (stereo not given)	-18%	·	·	·	-18%[46.1 µM]	·
SMILES	FMDV antiviral	Marburg entry inh	HCV inh	Shiga inhibitor	Lassa entry inh	Cycloheximide cs
COc1ccc(CC2(CO)CCN(CC3=Cc4cc(Cl)ccc4OC3)CC2)cc1	?	?	4.5µM*	-7	?	-4
COc1ccccc1CNC(=O)C1CCN(S(=O)(=O)c2ccc(N3CCCC3=O)cc2)CC1	-18%	·	17%	-5	·	9
Cc1onc(-c2ccccc2Cl)c1C(=O)Nc1cccc2nsnc12	-9%	-9%[46.1 µM]	?	-3	-5%	-3
Cc1c(NC(=O)C2CCN(S(=O)(=O)c3cccs3)CC2)c(=O)n(-c2ccccc2)n1C	-5%	·	12%	-8	·	-3
COC(=O)c1cccc(Nc2nc(-c3cccnc3)nc3ccccc23)c1	?	?	7.1µM*	13	-15%[46.1 µM]	-2
COC(=O)c1ccc(CO/N=C2\CCCc3nonc32)cc1	59%	?	19%	53	2%	44*
CC(=O)c1cccc(NC(=S)Nc2ccn(Cc3cccc4ccccc34)n2)c1	-7%	?	11µM*	7	?	9
Cc1c(C(=O)c2ccc(Cl)c([N+](=O)[O-])c2)c2ccccn2c1CCC#N	?	?	?	19	?	6
CCCCNC(=S)NNC(=O)c1ccncc1	32%	-1%[46.1 µM]	5%	-13	25%[46.1 µM]	-5
COc1cccc(NC(=S)N2CCC(Cc3ccccc3)CC2)c1	?	·	-11%	9	·	20
COC(=O)CSc1nc2ncc(Cl)cc2[nH]1	12%	-29%	2%	-6	12%	-1
Cc1nc(C)c(-c2csc(Nc3ccc(S(N)(=O)=O)cc3)n2)s1	-19%	?	11µM*	-7	?	2
C#CCOCCOCCOCCNc1nc(N2CCN(C(=O)CCCCCCCCCCNC(=O)Cn3cc(C[C@@H](C)O)nn3)CC2)nc(N2CCN(C(=O)CCCCCCCCCCNC(=O)[C@@H]([C@H](C)CC)n3cc(CCCCCN)nn3)CC2)n1	35µM*	·	?	·	·	·
CCCc1cc(C(=O)Nc2nccs2)cs1	9%	?	?	60*	43%[14.3 µM]	57*
CCCCn1nnnc1C(c1cc2ccccc2o1)N(C)Cc1ccccc1 (stereo not given)	11%	·	·	·	·	·
CCOc1cccc2sc(N(CCN(C)C)C(=O)/C=C/c3cccs3)nc12	?	?	32µM*	-4	?	-4
O=c1[nH]nc(C(F)(F)F)c2nnn(Cc3ccccc3Cl)c12	-11%	·	-1%	-5	·	2
O=C(O)c1sccc1S(=O)(=O)N1CCN(c2ccc(C(F)(F)F)cn2)CC1	-3%	2%[46.1 µM]	-3%	-6	29%[46.1 µM]	-1
CCCCn1cnc2cc(NCc3ccccc3Cl)ccc21	-2%	13µM*	·	·	?	·
Cc1cc(Nc2cccc(Br)c2)c2ccccc2n1	?	?	7.1µM*	·	-23%	·
CCOC(=O)c1cc(NC(=O)c2ccoc2C)cc(C(=O)OCC)c1	7%	-12%	?	19	7%	17*
c1ccc2c3nnc4n(c-3nc2c1)CCCS4	0%	20%	8%	54	9%	30*
CCOC(=O)C1CCN(S(=O)(=O)c2ccc(OCC(=O)OC)cc2)CC1	·	0%	-6%	-6	-1%	-1
COc1ccc(C(CC(=O)NCc2ccco2)c2ccc(F)cc2)cc1 (stereo not given)	?	-18%	-7%	-6	-6%	1
C/C(=N\NC(=O)c1cc(-c2ccc(C)s2)[nH]n1)c1ccncc1	35%	?	-2%	11	7%[46.1 µM]	4
Cc1cccc(Nc2nc(N)c([N+](=O)[O-])c(NCc3ccco3)n2)c1	?	?	?	21	2%	-3
O=C(CN1C(=O)c2ccccc2S1(=O)=O)c1cccc(Br)c1	10µM*	?	-3%	-8	1.3µM*	1
CN(C)c1ccc(C(CNC(=O)COc2ccccc2)N2CCOCC2)cc1 (stereo not given)	-20%	·	·	·	-3%[46.1 µM]	·
